Among the data in PubChem BioAssay are growth inhibition values, retold here.

Molecules are shown by their SMILES. Values without a mark were called inactive. Activity calls are given as the source filed them.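 The calls were made as follows: active = growth inhibition above 50% at the single 2 µM test dose, taken to imply half-maximal potency below 2 µM; inactive = the rest.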

This experiment is described as follows: antimalarial activity against Dd2 strain (AID 2302).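 Also: 0% = DMSO untreated growth and 100% = chloroquine plus artemisinin killed control.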 To be noted: P. falciparum Dd2 in RBCs, LDH growth readout, 72 h; at 2 µM; active compounds read high.
As for `Cc1ccc2[nH]c3c(c2c1)CC(C(=O)NCCC(C)C)NC31CCN(Cc2ccccc2)CC1` (stereo not given), the growth inhibition is 50% (active).

For the compound `COc1ccc2nccc([C@@H](O)CN3CCC(NCc4cc5sccc5nc4C(F)(F)F)CC3)c2c1`, the growth inhibition is 67% (active).

For the compound `Cc1cc(C2CCN(CCCCNC(=O)c3ccc(-c4ccc(C(F)(F)F)cc4)cc3)CC2)c(C)cc1OCCOC1CCCCO1` (stereo not given), the growth inhibition is 5%.

As to `FC(F)(F)CNc1nc(Nc2ccc3ncccc3c2)nc2[nH]ccc12`, the growth inhibition was 83% (active).

In the case of `CCS[C@@H]1O[C@H](COC(=O)c2ccccc2)[C@H](OC(=O)c2ccccc2)[C@H](OC(=O)c2ccccc2)[C@H]1OC(=O)c1ccccc1`, the growth inhibition was 52% (active).

On to `COc1ccc(S(=O)(=O)Nc2cc(C)cc(Br)c2OC)cc1N1CCN(C(=O)C(Cl)(Cl)Cl)CC1`, for which the growth inhibition is 66% (active).

On to `COc1ccc(NC(=O)c2ccc(OCCCCCCCOc3ccc(C(=O)Nc4ccc(OC)c(N5CCN(C)CC5)c4)cc3)cc2)cc1N1CCN(C)CC1`, for which the growth inhibition was 91% (active).

Consider `CCOC(=O)C(C#N)NC(=O)C=Cc1ccccc1` (stereo not given), for which the growth inhibition was 9%.

Turning to `CCC(=O)Nc1cc(=O)[nH]c2nc(-c3ccc(Cl)cc3)nn12`, the growth inhibition was 62% (active).

For the compound `COc1cccc(C2(c3cccc(OC)c3)N=C(N)N(CCCc3ccccc3)C2=O)c1`, the growth inhibition is 93% (active).

With `COc1ccc(CCN(C)CCCN2CCC(NC(=O)c3cccc4c(=O)c5ccccc5sc34)CC2)cc1OC`, the growth inhibition was 79% (active).

`Oc1cccc(Nc2ccnc3cc(-c4cc5ccccc5o4)ccc23)c1`: the growth inhibition was 71% (active).

In the case of `Cc1cccc2[nH]c(-c3cccc(-c4ccc(NC(=O)CN5CCN(C)CC5)cc4)c3)nc12`, the growth inhibition was 99% (active).

On to `Nc1ccc(-c2ccc3ccnc(N)c3c2)cc1`, for which the growth inhibition was 68% (active).

`Cn1cnc2c(SCc3ccccc3OCc3ccccc3)ncnc21`: the growth inhibition was 34%.

For `O=C(Nc1ccc2c(c1)CCN2C1CCN(Cc2csc3ccccc23)C1)c1ccco1` (stereo not given), the growth inhibition was 95% (active).

With `COc1ccc2cc(-c3nc(-c4c(Cl)cccc4Cl)[nH]c3-c3ccnc(NCCCN4CCCCC4C)c3)ccc2c1` (stereo not given), the growth inhibition was 86% (active).

Consider `COc1cc(Cc2cnc(N)nc2N)cc(CC(C)O)c1O` (stereo not given), for which the growth inhibition is 2%.

Regarding `COc1ccc(N2CCN(CCCCNC(=O)c3ccc(NC(=O)c4cc(C(F)(F)F)cc(C(F)(F)F)c4)cc3)CC2)c(OC)c1`, the growth inhibition is 99% (active).

For the compound `Cc1ccc(C(=O)Nc2cccc(CN3CCCN(Cc4ccc(O)cc4)CC3)c2)cc1`, the growth inhibition is 5%.

For the compound `O=C(Nc1cccc(-c2cccc(-c3nc4ccc(C(F)(F)F)cc4[nH]3)c2)c1)c1csnn1`, the growth inhibition was 37%.

Take `Cc1ccc(OCCCCON2C(N)=NC(N)=NC2(C)C)cc1C`: the growth inhibition was 97% (active).

Regarding `CCOc1cc(NCCCNc2ncc([N+](=O)[O-])cc2C)nc2ccccc12`, the growth inhibition was 64% (active).

As to `N#Cc1cccc(C(=O)Nc2cccc(-c3ccc(CN4CCCC4)cc3)c2)c1`, the growth inhibition is 42%.

For `O=C(O)c1ccc(NC(=O)C2CC(=O)N(Cc3ccc(Cl)cc3)C(=Nc3ccc(Cl)cc3)S2)cc1` (stereo not given), the growth inhibition is 95% (active).

For `CN1CCN(c2cc(-c3ccncc3)nc(-c3cccnc3)n2)CC1`, the growth inhibition is 98% (active).

Consider `COC(=O)c1cccc(CNCc2cccc(-c3cccc(-c4nc5ccc(C(F)(F)F)cc5[nH]4)c3)c2)c1`, for which the growth inhibition is 69% (active).

On to `O=C(Nc1cc(Cl)cc(Cl)c1)Nc1ccccc1C(=O)NC1CCCCC1`, for which the growth inhibition was 100% (active).

On to `COCCN1CCN(Cc2ccc(-c3ccc(-c4nc5ccc(F)cc5[nH]4)cc3)cc2)CC1`, for which the growth inhibition was 99% (active).

For `Cc1noc(-c2ccc3c(c2)CCN(CCC2CCC(NC(=O)/C=C/c4ccc(F)cc4)CC2)CC3)n1` (stereo not given), the growth inhibition is 39%.

For `O=S(=O)(NCCN1CCCC1)c1ccc(-c2cccc(CNCCc3cccs3)c2)s1`, the growth inhibition was 44%.

As for `CCSc1ccccc1CON1C(N)=NC(N)=NC1(C)C`, the growth inhibition was 10%.

`Cc1cccc2[nH]c(-c3cccc(-c4ccc(CN5CCN(CCO)CC5)cc4)c3)nc12`: the growth inhibition was 63% (active).

For `Cn1cnc(CCNC(=O)c2cccc(-c3csc(-c4nc5ccccc5[nH]4)c3)c2)c1`, the growth inhibition is 26%.

For the compound `CC(C)(C)c1ccc(O)c(CNC2CCCCC2)c1`, the growth inhibition was 98% (active).

Take `O=[N+]([O-])c1ccc(CNCCCCCCNCc2ccc([N+](=O)[O-])c3ccccc23)c2ccccc12`: the growth inhibition is 98% (active).

For `CN(C)Cc1ccc2cc(NC(=O)c3ccc(-c4ccc(Cl)cc4)cc3)ccc2n1`, the growth inhibition was 30%.

Turning to `CCN(CC)C(=O)C1CCN(C(C(=O)N2CCN(CC(=O)N3CCCC3)CC2)c2cc3ccccc3o2)CC1` (stereo not given), the growth inhibition is 4%.

Consider `N#Cc1ccc(Sc2nnc(-c3ccccc3Cl)n2CC2CCCCC2)cc1[N+](=O)[O-]`, for which the growth inhibition was 34%.

For the compound `Oc1c(C(Nc2ccccn2)c2ccco2)cc(Cl)c2cccnc12` (stereo not given), the growth inhibition is 65% (active).
